Here are results for twelve compounds from PubChem BioAssay.

Calls of active or inactive are those of the source. Unless noted, no rule for the calls is given here.

Test [1] in a line: resazurin metabolic signal in HepG2 cells – cell-based, resazurin fluorescence, 24 h, PK04 Diversity Set, profiling panel (AID 1172). Also: test concentration not given here. To be noted: HepG2 viability, higher = more signal.
Test [2] in a line: budding yeast growth changes without added modifier – OD600, strain BY4716, 24 h, basal condition, primary screen (AID 1173). To be noted: S. cerevisiae BY4716 growth, OD600, 24 h; higher = more signal, called active from +8 up or from −8 down.
Test [3] can be described thus: viability profiling in MM1S myeloma cells – cell-based, resazurin fluorescence, basal, 24 h, PK04 Diversity Set, profiling panel (AID 1174).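 Also: MM1S multiple myeloma cell line; test concentration not given here.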 The conditions noted are these: higher = more signal, called active from +8 up or from −8 down. In general terms: The colour change of resazurin is a common sign of viable cells or microbes.
Test [4] deals with Dihydroorotate dehydrogenase (quinone), mitochondrial (Plasmodium falciparum (isolate 3D7)) (UniProt Q08210). Put plainly: inhibition of P. falciparum DHODH – biochemical, C-terminal His tag, absorbance 600 nm, primary screen (AID 1175).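 Also: recombinant parasite enzyme with a five histidine tag at its C terminus; test concentration not given here.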 To be noted: PfDHODH enzyme, DCIP absorbance 600 nm; higher = more signal, called active from +8 up or from −8 down.
Chain of Dihydroorotate dehydrogenase (quinone), mitochondrial (Plasmodium falciparum (isolate 3D7)) (Q08210 whole entry, looked up): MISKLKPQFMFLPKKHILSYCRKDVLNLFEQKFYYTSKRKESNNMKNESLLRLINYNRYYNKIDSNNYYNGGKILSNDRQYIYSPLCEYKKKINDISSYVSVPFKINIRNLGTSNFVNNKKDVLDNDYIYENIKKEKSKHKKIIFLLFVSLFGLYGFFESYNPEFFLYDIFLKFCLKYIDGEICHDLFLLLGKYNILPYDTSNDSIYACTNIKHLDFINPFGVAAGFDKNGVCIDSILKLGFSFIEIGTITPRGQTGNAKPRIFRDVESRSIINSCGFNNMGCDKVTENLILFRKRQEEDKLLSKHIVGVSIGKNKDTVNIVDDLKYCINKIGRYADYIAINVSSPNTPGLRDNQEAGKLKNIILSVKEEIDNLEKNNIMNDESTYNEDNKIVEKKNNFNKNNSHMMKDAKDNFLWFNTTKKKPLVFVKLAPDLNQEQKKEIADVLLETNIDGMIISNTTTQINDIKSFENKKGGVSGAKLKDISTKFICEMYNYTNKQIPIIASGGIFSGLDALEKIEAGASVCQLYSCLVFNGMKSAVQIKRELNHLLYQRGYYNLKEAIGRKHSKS
The nature of test [5]: inhibition of PAO1 biofilm formation – strain PAO1, LB-PBS medium, absorbance 600 nm, primary screen (AID 1176). Also: test concentration not given here. The conditions noted are these: P. aeruginosa PAO1 growth/biofilm, A600, 12 h; higher = more signal.
Test [6] is described as follows: growth modulation of vineyard yeast isolate – strain RM11-1a, OD600, basal, 24 h, primary screen (AID 1177).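 Also: cultures grown under basal conditions with no added stressor; test concentration not given here.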 To be noted: S. cerevisiae RM11-1a growth, OD600, 24 h; higher = more signal, called active from +8 up or from −8 down.
Test [7] can be described thus: growth of efflux-deficient E. coli DRC39 – strain DRC39, OD650, 24 h, E. coli filamentation inducers, primary screen (AID 1178).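 Also: growth measured as culture turbidity by optical density at 650 nm; test concentration not given here.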 To be noted: E. coli DRC39 acrAB, higher = more signal, called active from +8 up or from −8 down.
Test [8] can be described thus: growth of efflux-deficient E. coli DRC39 – strain DRC39, OD650, 48 h, E. coli filamentation inducers, primary screen (AID 1179).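 Also: screen aims at cell division blockers that make cells filament.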 The conditions noted are these: E. coli DRC39 delta-acrAB growth, higher = more signal, called active from +8 up or from −8 down.
The nature of test [9]: viability profiling in RPMI8226 myeloma cells – cell-based, resazurin fluorescence, basal, 24 h, PK04 Diversity Set, profiling panel (AID 1180).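 Also: RPMI8826 multiple myeloma cell line at 5000 cells per well; test concentration not given here.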 To be noted: higher = more signal.
Test [10] concerns the target E3 ubiquitin-protein ligase XIAP (Homo sapiens) (UniProt P98170). Nature of the test: small molecules binding XIAP protein – biophysical, small-molecule microarray, fluorescence 635 nm, primary screen (AID 1181).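 Also: score merges 667 nm emission and signal to noise over triplicate slides.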 The conditions noted are these: higher = more signal.

Chain of E3 ubiquitin-protein ligase XIAP (Homo sapiens) (P98170 whole entry, looked up): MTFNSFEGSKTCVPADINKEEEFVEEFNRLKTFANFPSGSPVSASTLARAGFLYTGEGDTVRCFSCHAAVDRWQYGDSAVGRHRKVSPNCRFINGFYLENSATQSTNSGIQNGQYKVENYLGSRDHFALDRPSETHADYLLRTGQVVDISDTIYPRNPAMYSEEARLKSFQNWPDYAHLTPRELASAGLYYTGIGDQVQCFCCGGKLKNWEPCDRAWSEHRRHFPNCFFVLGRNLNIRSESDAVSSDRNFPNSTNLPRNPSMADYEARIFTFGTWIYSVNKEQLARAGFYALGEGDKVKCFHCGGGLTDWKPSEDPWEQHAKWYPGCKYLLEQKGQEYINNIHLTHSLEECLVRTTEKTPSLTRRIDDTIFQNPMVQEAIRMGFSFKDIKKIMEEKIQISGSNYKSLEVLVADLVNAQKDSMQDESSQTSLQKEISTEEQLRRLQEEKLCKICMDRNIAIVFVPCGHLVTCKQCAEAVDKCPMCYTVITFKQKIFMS

On to `CCCCCN1CC=CC23O[C@@H]4C=CCOC(=O)[C@@H]4[C@H]2C(=O)N(CCCCCCO)[C@@H]3C1=O` (stereo not given in full), for which the z-score is 0.547 in test [1]; 0.428 (inactive) in test [2]; 0.806 (inactive) in test [3]; 0.454 (inactive) in [5]; 0.151 (inactive) in test [6]; 0.282 (inactive) in test [7]. The z-score in test [8] was 0.225 (inactive); in [9] it was 0.922. Further, the composite z-score in [4] is -0.473 (inactive); in test [10] it was 0.114.

Regarding `O=C1O[C@@H](c2ccccc2)[C@@H](c2ccccc2)N2[C@@H](c3ccc(OCCO)cc3)[C@]3(C(=O)Nc4ccccc43)[C@@H](C(=O)N3CCN(c4ncccn4)CC3)[C@H]12`, the z-score is -0.18 in test [1]; 0.944 (inactive) in [2]; -0.271 (inactive) in [3]; 1.47 (inactive) in [5]; 2.78 (inactive) in test [6]; 0.142 (inactive) in test [7]. Further, the z-score in test [8] was 1.07 (inactive); in test [9], 0.652. Moreover, the composite z-score is -2.37 (inactive) in test [4] and -0.227 in test [10].

On to `O=C1NC(=O)C2C1C=CC(C(O)Cc1ccccc1)N2Nc1ccccn1` (stereo not given), for which the z-score in test [1] is -0.507; in test [2], 0.424 (inactive); in test [3], -0.164 (inactive); in test [5], -0.118 (inactive); in test [6], -0.979 (inactive); in [7], 0.374 (inactive). For the same compound, the z-score in [8] was 1.42 (inactive); in [9], -0.448. The values for the composite z-score in test [4] and in test [10] were 0.195 (inactive) and -0.136, respectively.

Take `CCOC(=O)C1=CCC(c2cc3ccccc3[nH]2)NC1` (stereo not given): the z-score in test [1] was -0.309; in test [2], -3.2 (inactive); in test [3], -0.79 (inactive); in test [5], 0.0083 (inactive); in [6], -0.194 (inactive); in test [7], -0.303 (inactive). Besides, the results for the z-score in test [8] and in [9] were -0.391 (inactive) and -0.613, respectively. Further, the figures for the composite z-score in test [4] and in test [10] were -0.0148 (inactive) and 0.0418, respectively.

Consider `CO[C@H]1COC(=O)[C@H](C)NC(=O)[C@@H](C)COC(=O)CC=C[C@@H]1C`, for which the z-score was -0.279 in [1]; -0.518 (inactive) in [2]; 0.0346 (inactive) in test [3]; -0.443 (inactive) in test [5]; -0.477 (inactive) in test [6]; 0.327 (inactive) in test [7]. In addition, the results for the z-score in test [8] and in test [9] were 1.3 (inactive) and 0.0991, respectively. Moreover, the composite z-score was -0.0114 (inactive) in [4] and 0.0593 in test [10].

Regarding `C=COC[C@H]1CN2[C@@H](CC[C@@H](C)[C@@H]2c2ccc(Br)cc2)C(=O)O1`, the z-score is 0.524 in test [1]; -3.11 (inactive) in [2]; 0.255 (inactive) in [3]; 0.523 (inactive) in test [5]; -2.06 (inactive) in [6]; 0.0556 (inactive) in test [7]. Also, the z-score in [8] was -0.848 (inactive); in test [9] it was -0.555. The composite z-score was -0.613 (inactive) in [4] and -0.209 in [10].

With `CO[C@@H]1COC(=O)CCC[C@@H](C)[C@H](OC)COC(=O)[C@H](Cc2ccccc2)NC(=O)CC=C[C@H]1C`, the z-score in test [1] was 0.229; in test [2] it was -0.987 (inactive); in test [3] it was -0.15 (inactive); in test [5], -0.291 (inactive); in [6], 0.926 (inactive); in test [7], 0.024 (inactive). In addition, the z-score in test [8] is 0.407 (inactive); in test [9] it was 1.05. Besides, the composite z-score in test [4] is 0.615 (inactive); in [10], 0.0155.

Turning to `CO[C@H]1O[C@H](CO)[C@@H](OC(=O)Nc2ccc(C#N)cc2)[C@H](OC(=O)c2cc3ccccc3[nH]2)[C@H]1OC(=O)c1cc2ccccc2[nH]1`, the z-score in test [1] was -0.115; in test [2], -1.05 (inactive); in [3] it was -1.76 (inactive); in test [5], 1.63 (inactive); in test [6], -1.67 (inactive); in test [7] it was 2.96 (inactive). Further, the z-score in [8] was 2.93 (inactive); in test [9], -1.7. Moreover, the values for the composite z-score in test [4] and in [10] were -1.68 (inactive) and -0.0448, respectively.

In the case of `Cc1ccc(S[C@]2(C(=O)O)CC(=O)N(Cc3ccccc3)[C@@H]2c2ccc(CO)cc2I)cc1`, the z-score in test [1] is -0.201; in [2] it was -3.44 (inactive); in [3], -2.14 (inactive); in [5], 0.649 (inactive); in test [6], -1.44 (inactive); in test [7], -0.256 (inactive). The z-score is -0.246 (inactive) in test [8] and -1.26 in [9]. The composite z-score in test [4] was -0.975 (inactive); in test [10], -0.287.

As for `N#Cc1ccc(NN2C(C(O)c3cc(C(F)(F)F)cc(C(F)(F)F)c3)C=CC3C(=O)N(c4ccccc4)C(=O)C32)cc1` (stereo not given), the z-score was -1.75 in [1]; -0.102 (inactive) in [2]; -0.758 (inactive) in test [3]; 1.14 (inactive) in [5]; -0.0165 (inactive) in [6]; -1.55 (inactive) in test [7]. The z-score in test [8] is -0.56 (inactive); in test [9] it was -0.409. For the same compound, the composite z-score is 0.678 (inactive) in test [4] and 0.0239 in test [10].

`CCOC(=O)CCN1C(=O)[C@H]2[C@H]3[C@H](O)[C@H](O)CC(=NNC(=O)OCc4ccc(OC)cc4)[C@@H]3CC[C@H]2C1=O`: the z-score in test [1] was -0.54; in test [2], 0.458 (inactive); in [3], -1.24 (inactive); in test [5], -0.0242 (inactive); in test [6] it was -0.217 (inactive); in test [7] it was 0.149 (inactive). In addition, the z-score in [8] is 0.237 (inactive); in test [9], -1.14. Further, the composite z-score was 0.489 (inactive) in test [4] and -0.171 in [10].

In the case of `COC(=O)CC=C[C@@H](C)[C@@H](C=NO[C@H](C)c1cn([C@@H]2COC[C@H]2O)nn1)OC`, the z-score in [1] was -0.879; in test [2], -0.435 (inactive); in test [3] it was -0.179 (inactive); in test [5], 0.666 (inactive); in [6], 0.0782 (inactive); in test [7] it was 0.773 (inactive). The figures for the z-score in [8] and in test [9] were 0.878 (inactive) and -0.359, respectively. Also, the composite z-score in test [4] is -0.295 (inactive); in test [10], -0.0206.
